From PubChem BioAssay
Most compounds without a hit are left out; they make up all but 3.1% or so of the library.
PAX8 reporter: PAX8 transcriptional activity inhibition; RMG-I TPO-luciferase reporter, SteadyGlo, 24 h; inhibition, % at 12.6 µM; actives 1.2% (n = 360,000);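 active means mean replicate inhibition at least 60% with every replicate also reaching 60%; inconclusive means only one of the two criteria is met; inactive means mean below 60% and not all replicates reaching 60%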;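 further: luciferase light reporting Pax8 driven TPO promoter activity; plate controls were median of neutral control wells for no effect and mitoxantrone controls for full effect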
EWS-Fli inh: blocks EWS/Fli oncoprotein-driven transcription; inhibition, % at 12.6 µM; actives 0.67% (n = 350,000); A673 NR0B1-luciferase reporter, viability-normalised; AID 651661;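 active means mean inhibition of at least 50% after viability correction, with every replicate also passing that limit; inconclusive means mean reaches 50% but only one of two replicates passes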;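 further: firefly luciferase signal divided by Alamar Blue viability fluorescence both relative to DMSO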
Env fusion inh: blocks HIV Env-driven cell-cell fusion; inhibition, % at 12.3 µM; HeLa-JRFL Env/CEM21 cell fusion, luciferase; actives 1.1% (n = 360,000); AID 651610;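 active means mean replicate inhibition score of at least 50 and every replicate individually at or above 50; inconclusive means only one of the two criteria met; inactive means mean below 50 and not all replicates reaching 50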;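 further: 0% = plate neutral controls and 100% = maraviroc near 300 nM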
miR-122 sensor: miR-122 inhibition in Huh7 cells. Huh7 miR-122 Renilla luciferase sensor, 48 h; neutral wells = 0, positive control = 100. activation (reporter increase), % at 12.5 µM. actives 0.3% (n = 340,000);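 active means mean replicate activation score at least 90 and every replicate individually at or above 90; inconclusive means only one of the two criteria met; inactive means neither criterion met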;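 further: higher luciferase means less miR-122 activity so hits act as miR-122 inhibitors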
INS-1E GSIS act: primary screen for activators of insulin secretion dependent on glucose, INS-1E cells, GLuc reporter luminescence. INS-1E GLuc reporter insulin secretion, 2-3 h. activation, % at 16.6 µM. actives 0.61% (n = 370,000);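 active means lowest replicate activation of at least 40%, so every replicate reaches that level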;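 further: 0% = median of neutral control wells and 100% = median of IBMX positive control wells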
Statin myotox sup: suppression of simvastatin myotoxicity | C2C12 myotubes + simvastatin, ATP luminescence, 48 h; scaled: DMSO 0, geranylgeraniol control 100 | rescue of ATP level, % at 7.49 µM | actives 0.78% (n = 330,000) | AID 602340;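 active means mean ATP rescue above about 67%, or every replicate alone reaching that limit, limit read from the data, passing the limit was not always enough; inconclusive means no clear call, values can overlap the other calls; inactive means mean under the limit and some replicate under it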;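 further: myotubes were challenged with 10 µM simvastatin during compound exposure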
Starred values were filed as active, the others as inactive; ? = inconclusive; nt = no result given; [ ] = another dose, or the depositor's remark.

SMILES	PAX8 reporter	EWS-Fli inh	Env fusion inh	miR-122 sensor	INS-1E GSIS act	Statin myotox sup
CC1C=NC(S(=O)(=O)N2CC[C@@H]3[C@H]2c2cc(-c4ccc(F)cc4)ccc2N(C)[C@H]3CO)=N1 (some centres not stated)	-19.0	-4.7	nt	14.3[16.7 µM]	-28.8	0.9
CC(=O)Nc1cccc(-c2ccnc3c2CC(C(=O)NCc2cccnc2)O3)c1 (configuration not stated)	8.6	5.9	3.6	-3.6	6.2	-10.4
O=C(Nc1ccc(F)cc1)Nc1ccc2c(c1)[C@@H]1C[C@H](CC(=O)N3CCCCC3)O[C@@H](CO)[C@@H]1O2	2.0	5.9	74.9*[16.7 µM]	5.2[16.7 µM]	-6.3	4.4
CO[C@H]1CN(C)C(=O)c2ccc(NS(=O)(=O)c3ccccc3)cc2OC[C@H](C)N(Cc2cccnc2)C[C@H]1C	14.5	9.9	-3.7[16.7 µM]	nt	7.9	-0.1
O=C(Nc1cccc(C(F)(F)F)c1)c1csc([C@@H]2O[C@H](CO)[C@@H](O)[C@H]2O)n1	10.1	-6.6	14.7	-0.1	80.4*	-16.6
COc1ccc(-c2csc(C(C)(O)c3cccc(OC)c3)n2)cc1 (configuration not stated)	-1.5	-0.3	21.7	-1.7	-30.2	2.6
COc1cc2c(cc1OC)-c1cc(N3CCCc4ccccc43)nc(=O)n1CC2	nt	15.6	nt	-10.2	32.4	6.0
Cn1c2c(c(=O)n(C)c1=O)CN(Cc1ccc3c(c1)OCO3)CN2	nt	nt	nt	-6.0	3.3	112.5*
CC(=O)N1CC2(C1)[C@H](c1ccccc1)[C@@H](CO)N2CC1CCOCC1	-6.0	0.8	nt	nt	-1.1	nt
CC(=O)Nc1ccc(S(=O)(=O)N(Cc2cccnc2)Cc2cc3ccccc3[nH]c2=O)cc1	71.1*	nt	15.2	nt	14.0	3.0
C(=C\c1ccccc1)/CN1CCN(c2ncnc3c2oc2ccccc23)CC1	nt	nt	77.7*	-3.8	81.3	-22.3
CC(C)NC(=O)NCC[C@@H]1CC[C@H](NC(=O)Nc2ccccc2)[C@H](CO)O1	1.9	-3.4	1.9[16.7 µM]	10.3[16.7 µM]	-0.7	1.1
C[C@H]1CN([C@@H](C)CO)C(=O)c2cc(NS(C)(=O)=O)ccc2O[C@H]1CN(C)Cc1ccc(C(=O)O)cc1	nt	-0.4	nt	-3.9[16.7 µM]	14.0	4.9
C/C=C/c1ccc([C@H]2[C@H](CO)N(C(C)=O)[C@H]2CN(C)C(=O)CN(C)C)cc1	3.8	-10.2	nt	0.0[16.7 µM]	-1.9	-1.4
C[C@@H]1CN([C@@H](C)CO)C(=O)c2cc(NC(=O)Nc3ccc4c(c3)OCO4)ccc2O[C@@H]1CN(C)C(=O)Nc1ccc(C(F)(F)F)cc1	77.4*	1.8	-4.5[16.7 µM]	3.4[16.7 µM]	-10.7	-84.8
O=C(C[C@H]1CC[C@H]2[C@@H](COC[C@H](O)CN2S(=O)(=O)c2ccc(Cl)cc2)O1)N[C@@H]1CCN(Cc2ccccc2)C1	6.1	9.7	nt	-0.1[16.7 µM]	-4.6	-0.8
CCCNC(=O)C[C@@H]1CC[C@H]2[C@@H](COc3ccc(NC(=O)c4cccc(OC)c4)cc3C(=O)N2C)O1	3.3	2.5	14.8[16.7 µM]	-4.9[16.7 µM]	-1.9	-2.3
COc1cccc(CN(C(=O)Cc2c[nH]c3ccccc23)C(C(=O)NC2CCCCC2)c2cccs2)c1 (configuration not stated)	33.7	nt	90.7*	240.2*	nt	-0.7
Cc1ccccc1OCCOC(=O)c1c(-c2ccccc2)noc1C	27.6	58.2*	25.3	8.7	-11.1	nt
CCN(CCO)c1ccc(N=Nc2cc(C)[nH]n2)cc1	86.6*	63.6*	39.5	nt	-12.0	2.8
Cc1ccccc1S(=O)(=O)N1CC[C@@H]2[C@H]1c1cc(-c3cccc(C#N)c3)ccc1N(C)[C@H]2CO	20.9	-1.3	nt	-2.8[16.7 µM]	13.8	-19.3
C=CC(=O)N1C/C(=C/c2ccc(Cl)cc2)C(=O)/C(=C\c2ccc(Cl)cc2)C1	110.2*	77.3*	102.4*	nt	nt	nt
Cc1ccc(Cn2ncc3c(N4CCN(Cc5ccc(Cl)cc5)CC4)ncnc32)cc1	nt	nt	96.5*	-2.0	nt	7.6
COc1ccc(S(=O)(=O)Nc2ccc3c(c2)CC(=O)N([C@H](C)CO)C[C@H](C)[C@H](CN(C)S(=O)(=O)c2ccc(F)cc2)O3)cc1	7.6	10.8	91.0*[16.7 µM]	-1.3[16.7 µM]	-5.9	-35.9
c1ccc(N2CCN(Cc3ccnc4ccccc34)CC2)cc1	nt	nt	-24.3	nt	nt	-3.3
SMILES	PAX8 reporter	EWS-Fli inh	Env fusion inh	miR-122 sensor	INS-1E GSIS act	Statin myotox sup
CC(=O)OC1CC(n2ccc(NC(=O)c3ccccc3)nc2=O)OC1CO (configuration not stated)	nt	nt	nt	-2.9	0.0	128.0*
O=C(C[C@H]1CC[C@H]2[C@@H](COC[C@H](O)CN2Cc2nccs2)O1)NCc1ccccc1	-5.9	2.3	nt	10.6[16.7 µM]	11.8	-2.0
Cc1ccc2cc(C#N)c(SCC(=O)NNC(=O)Cc3ccccc3)nc2c1	0.4	nt	-21.8	-4.0	127.2*	nt
CCCNC(=O)N1CC2(CCN(C(=O)CC)CC2)c2c(n(C)c3cc(OC)ccc23)[C@H]1CO	nt	-1.0	-22.2[16.7 µM]	nt	9.1	nt
CC(C)NC(=O)CCCn1cc([N+](=O)[O-])cn1	1.5	7.7	-20.4	-2.6	3.9	8.2
O=C(c1ccc(F)cc1)C(CN1CCOCC1)c1ccccc1 (configuration not stated)	nt	57.2*	nt	-17.7	-17.0	-2.3
Cc1nc(NC(=O)c2cccnc2)ccc1Br	nt	nt	nt	-2.5	nt	-15.2
COc1ccc(-c2nc3ccccn3c2NC2CCCCC2)cc1SC1CCCCC1	32.3	22.8	44.2	114.7*	nt	-17.8
CCCCN1C(=O)C(O)(c2ccccc2)c2cc(Br)ccc21 (configuration not stated)	27.1	-6.9	85.2*	6.7	-34.5	22.7
CO[C@H]1CN(C)C(=O)c2ccc(NC(=O)C3CCC3)cc2OC[C@H](C)N(C(=O)CN(C)C)C[C@H]1C	4.6	-6.6	-1.0[16.7 µM]	-13.9[16.7 µM]	15.2	2.0
Cc1cc2nncn2c2ccccc12	1.3	nt	-354.7	5.4	nt	-5.5
COc1ccc(S(=O)(=O)NCc2csc(C)n2)cc1	nt	nt	nt	7.5	nt	142.2*
CC1CCCN(C(=O)c2nn(C)c3c2CSc2ccccc2-3)C1 (configuration not stated)	-33.7	-13.4	-7.9	-1.7	7.4	26.0
Cc1ccc(NC(=O)c2ccc(OCC3CCCO3)cc2)cc1Cl (configuration not stated)	-151.9	-58.7	70.3*	-0.4	-2.1	-8.9
N#C[C@H]1[C@H](c2ccc(C#CC3CCCCC3)cc2)[C@H](CO)N1C(=O)Nc1ccc(F)cc1	91.8*	12.0	-2.5[16.7 µM]	nt	-1.2	nt
O=C(/C=C/c1ccccc1)C1=C(O)C(=O)N(CCO)C1c1ccc2c(c1)OCO2 (configuration not stated)	-8.7	-0.2	23.6	-3.3	-4.8	115.3*
O=C(C[C@@H]1C[C@H]2c3cc(NC(=O)NC4CCCCC4)ccc3O[C@H]2[C@@H](CO)O1)NCc1ccncc1	-1.0	2.1	61.5*[16.7 µM]	-0.4[16.7 µM]	2.0	8.2
C/C=C/c1ccc(OCCN2C(=O)NC(C)(C)C2=O)c(OC)c1	nt	nt	nt	1.4	44.0*	40.8
